Article PMC5700166
Positions count from the first letter of the chain named.

How the values were obtained:
Assay in all cases: protein-binding microarray (PBM); PBM: ~300 nM protein, 6 mM HEPES pH 7.8, 80 mM KCl, 0.5 mM EDTA, 0.5 mM EGTA, 6% glycerol, 35 ng/ul poly-dIdC, 1% milk, 1 h, room temperature; Ap Aiptasia and Nv Nematostella (sea anemones) / Co Capsaspora / Aq Amphimedon (sponge) / Dm Drosophila / Hu human; RHD is the Rel homology domain; high values mean tight binding
Conditions in all cases: dsDNA, one strand shown
GST-Ap-NF-kB RHD = target: T1, GST-Ap-NF-kB RHD (Exaiptasia pallida (Aiptasia), UniProt A0A913YAJ5 2-422)
T1 sequence: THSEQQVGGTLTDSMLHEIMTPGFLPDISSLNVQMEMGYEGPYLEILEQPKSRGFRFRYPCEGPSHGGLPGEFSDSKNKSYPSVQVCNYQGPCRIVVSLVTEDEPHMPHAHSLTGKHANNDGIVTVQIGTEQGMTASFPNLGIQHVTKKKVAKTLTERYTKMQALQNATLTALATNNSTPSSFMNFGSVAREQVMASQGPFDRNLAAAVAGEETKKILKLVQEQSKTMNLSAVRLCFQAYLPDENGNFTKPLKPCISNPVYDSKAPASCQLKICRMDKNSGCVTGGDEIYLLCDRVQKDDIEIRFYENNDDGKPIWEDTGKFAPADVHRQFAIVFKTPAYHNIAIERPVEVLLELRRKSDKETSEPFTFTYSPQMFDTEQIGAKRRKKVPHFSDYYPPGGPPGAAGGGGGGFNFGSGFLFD

[1] = target: T2, GST-Nv-NF-kB (Cys allele) (Nematostella vectensis, UniProt E5G601 2-411)
T2 sequence: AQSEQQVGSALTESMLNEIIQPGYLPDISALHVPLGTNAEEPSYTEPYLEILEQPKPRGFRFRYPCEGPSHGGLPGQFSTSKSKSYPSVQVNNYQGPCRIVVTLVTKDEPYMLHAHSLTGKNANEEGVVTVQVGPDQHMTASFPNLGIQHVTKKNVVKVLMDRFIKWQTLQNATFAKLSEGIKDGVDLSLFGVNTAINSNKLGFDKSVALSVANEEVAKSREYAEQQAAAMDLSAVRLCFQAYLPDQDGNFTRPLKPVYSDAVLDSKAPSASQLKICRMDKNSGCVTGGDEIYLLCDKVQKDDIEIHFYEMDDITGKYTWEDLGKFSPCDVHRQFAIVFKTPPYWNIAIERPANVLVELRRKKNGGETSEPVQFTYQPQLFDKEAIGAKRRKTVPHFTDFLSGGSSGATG

[2] = target: T3, GST-Nv-NF-kB (Ser allele) (Nematostella vectensis, UniProt A7UNT2 2-411)
T3 sequence: T2 sequence with Q21R, C66S, S207N, E215Q, V217A, E225K, A268E, D399E

GST-Co-NF-kB = target: T4, GST-Co-NF-kB (Capsaspora owczarzaki, UniProt F1ARL5 200-546)
T4 sequence: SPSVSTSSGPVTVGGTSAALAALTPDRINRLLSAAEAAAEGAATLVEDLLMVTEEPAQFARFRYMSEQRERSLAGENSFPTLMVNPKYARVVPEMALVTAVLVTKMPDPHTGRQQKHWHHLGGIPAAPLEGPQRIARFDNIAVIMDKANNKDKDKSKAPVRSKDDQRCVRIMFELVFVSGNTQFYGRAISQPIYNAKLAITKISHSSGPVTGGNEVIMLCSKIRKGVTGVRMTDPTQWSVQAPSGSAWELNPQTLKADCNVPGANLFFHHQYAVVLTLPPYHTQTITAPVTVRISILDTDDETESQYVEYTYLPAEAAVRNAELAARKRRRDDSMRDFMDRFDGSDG

GST-Dm-Relish = target: T5, GST-Dm-Relish (Drosophila melanogaster, UniProt Q94527 99-473)
T5 sequence: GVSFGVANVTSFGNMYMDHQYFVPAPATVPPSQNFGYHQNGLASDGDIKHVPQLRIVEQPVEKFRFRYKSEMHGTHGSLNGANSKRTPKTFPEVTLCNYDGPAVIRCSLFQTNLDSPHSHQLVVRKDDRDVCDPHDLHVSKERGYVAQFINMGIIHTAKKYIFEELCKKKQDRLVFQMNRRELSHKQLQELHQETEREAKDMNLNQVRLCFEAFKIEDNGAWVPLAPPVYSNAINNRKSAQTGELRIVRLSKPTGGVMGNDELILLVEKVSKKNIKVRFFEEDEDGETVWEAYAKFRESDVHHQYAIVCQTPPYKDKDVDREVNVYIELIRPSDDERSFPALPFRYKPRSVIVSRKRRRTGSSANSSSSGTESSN

GST-Aq-NF-kB = target: T6, GST-Aq-NF-kB (Amphimedon queenslandica, UniProt A9Y5G7 2-389)
T6 sequence: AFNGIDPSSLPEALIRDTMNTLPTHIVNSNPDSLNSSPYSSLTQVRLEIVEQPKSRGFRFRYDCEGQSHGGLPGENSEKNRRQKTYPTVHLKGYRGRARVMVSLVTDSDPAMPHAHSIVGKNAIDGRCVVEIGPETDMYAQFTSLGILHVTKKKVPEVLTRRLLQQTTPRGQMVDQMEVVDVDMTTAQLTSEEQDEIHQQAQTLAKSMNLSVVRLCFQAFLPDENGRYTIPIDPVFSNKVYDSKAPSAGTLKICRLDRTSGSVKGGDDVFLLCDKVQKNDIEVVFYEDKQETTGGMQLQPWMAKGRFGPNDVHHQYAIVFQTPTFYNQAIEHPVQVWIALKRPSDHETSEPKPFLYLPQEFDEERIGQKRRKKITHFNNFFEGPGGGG

GST-Hu-p50 = GST-Hu-p50 (Homo sapiens, UniProt P19838 7-356)
Sequence of GST-Hu-p50 (P19838 7-356): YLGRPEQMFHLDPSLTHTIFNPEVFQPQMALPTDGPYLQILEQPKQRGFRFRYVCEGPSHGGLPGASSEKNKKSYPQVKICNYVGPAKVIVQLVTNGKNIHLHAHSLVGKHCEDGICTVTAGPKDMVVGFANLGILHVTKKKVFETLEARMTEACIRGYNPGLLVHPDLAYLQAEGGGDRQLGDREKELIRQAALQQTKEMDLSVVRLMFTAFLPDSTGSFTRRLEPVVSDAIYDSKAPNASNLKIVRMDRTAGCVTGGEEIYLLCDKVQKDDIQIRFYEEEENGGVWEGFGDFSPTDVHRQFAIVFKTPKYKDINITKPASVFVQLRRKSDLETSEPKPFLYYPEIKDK

Row | Sequence | binding signal (GST-Ap-NF-kB RHD) [z-score] | binding signal [1] [z-score] | binding signal [2] [z-score] | binding signal (GST-Co-NF-kB) [z-score] | binding signal (GST-Dm-Relish) [z-score] | binding signal (GST-Aq-NF-kB) [z-score] | binding signal (GST-Hu-p50) [z-score]
1 | CCGATTAACATCAGGGGTATTACTGATGTTAATCGGGTCTTGATTCGCTTGACGCTGCTG | 4.43 | 3.56 | 3.14 | 3.37 | 3.55 | 4.5 | 3.9
2 | CCGATTAACATCAGGGGTACCCCTGATGTTAATCGGGTCTTGATTCGCTTGACGCTGCTG | 7.75 | 3.69 | 2.78 | 6.06 | 5.81 | 6.3 | 3.73
3 | CCGATTAACATCAGGACTTCCCCTGATGTTAATCGGGTCTTGATTCGCTTGACGCTGCTG | 10.1 | 10.5 | 9.94 | 4.57 | 9.98 | 10.4 | 6.36
4 | CCGATTAACATCAAGGATCCCCCTGATGTTAATCGGGTCTTGATTCGCTTGACGCTGCTG | 8.01 | 6.51 | 6.9 | 5.03 | 8.82 | 6.4 | 6.43
5 | CCGATTAACATCAAGGGGGAGATTGATGTTAATCGGGTCTTGATTCGCTTGACGCTGCTG | 6.99 | 6.09 | 7.57 | 7.21 | 3.01 | 5.27 | 7.18
6 | CCGATTAACATCAAAGTCCCCCTTGATGTTAATCGGGTCTTGATTCGCTTGACGCTGCTG | 7 | 6.84 | 6.92 | 4.36 | 8.18 | 6.66 | 6.67
7 | CCGATTAACATCACGGGGATTTATGATGTTAATCGGGTCTTGATTCGCTTGACGCTGCTG | 7.32 | 7.95 | 8.97 | 4.67 | 8.32 | 5.47 | 6.63
8 | CCGATTAACATCAAATTATCCCCTGATGTTAATCGGGTCTTGATTCGCTTGACGCTGCTG | 6.03 | 6.6 | 8.6 | 6.1 | 3.57 | 5.25 | 5.28
9 | CCGATTAACATCAGGGGATCACCTGATGTTAATCGGGTCTTGATTCGCTTGACGCTGCTG | 7.26 | 5.39 | 6.05 | 2.95 | 9.04 | 6.68 | 4.71
10 | CCGATTAACATCAATTCCCCCCATGATGTTAATCGGGTCTTGATTCGCTTGACGCTGCTG | 7.01 | 7.06 | 6.97 | 9.55 | 4.89 | 5.8 | 6.18
11 | CCGATTAACATCAAGCATTCCCCTGATGTTAATCGGGTCTTGATTCGCTTGACGCTGCTG | 6.61 | 7.73 | 8.37 | 5.48 | 4.42 | 5.38 | 5.38
12 | CCGATTAACATCAGGAAATTCCCTGATGTTAATCGGGTCTTGATTCGCTTGACGCTGCTG | 6.31 | 9.9 | 8.03 | 4.13 | 6.79 | 9.8 | 6.16
13 | CCGATTAACATCAAAAAAGCCCCTGATGTTAATCGGGTCTTGATTCGCTTGACGCTGCTG | 7.94 | 11.4 | 9.29 | 1.83 | 9.41 | 8.77 | 7.54
14 | CCGATTAACATCAGAAAAGTCCCTGATGTTAATCGGGTCTTGATTCGCTTGACGCTGCTG | 7.92 | 10.1 | 9.94 | 1.28 | 8.36 | 8.15 | 6.91
15 | CCGATTAACATCACCCACTCCCCTGATGTTAATCGGGTCTTGATTCGCTTGACGCTGCTG | 4.11 | 2.69 | 3.92 | 2.82 | 1.47 | 3.04 | 3.03
16 | CCGATTAACATCAGGGGGACACCTGATGTTAATCGGGTCTTGATTCGCTTGACGCTGCTG | 5.64 | 4.46 | 4.25 | 5.26 | 4.25 | 5.46 | 4.49
17 | CCGATTAACATCAAAAAGTCCCTTGATGTTAATCGGGTCTTGATTCGCTTGACGCTGCTG | 7.48 | 10.3 | 9.76 | 1.63 | 8.86 | 8.25 | 6.97
18 | CCGATTAACATCAGGGGGAACGATGATGTTAATCGGGTCTTGATTCGCTTGACGCTGCTG | 5.18 | 4.82 | 6.18 | 7.4 | 2.42 | 4.16 | 4.41
19 | CCGATTAACATCAAGTTTTTCCCTGATGTTAATCGGGTCTTGATTCGCTTGACGCTGCTG | 4.35 | 5.43 | 7.41 | 5.3 | 5.12 | 5.1 | 4.44
